Among the data in PubChem BioAssay (NCATS) are outcome and Potency values, retold here.

A short description of assay [1]: S16 Schwann cell viability assay (CellTiter-Glo assay) (AID 624031).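 Also: native untransfected S16 rat Schwann cells; cellular ATP luminescence as a viability measure; nearly all actives have a fitted effect of over 70% in size.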 The gist of the method:
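Cells were seeded at 500-750 per well in phenol red-free DMEM with 10% FBS and left overnight. Compounds or DMSO were pinned in, incubation ran 24 h at 37 °C/5% CO2, then CellTiter-Glo reagent was added and luminescence measured.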

For assay [2], the system named is AA1029. Put plainly: qHTS profiling for inhibitors of Plasmodium falciparum proliferation (AID 504749). Also: nearly all actives have a fitted effect of over 60% in size. Also: potency is read from the fitted curve at half-maximal effect. The settings on record: P. falciparum in erythrocytes, SYBR Green DNA, 72 h; series mostly up to 12.8 µM. The gist of the method:
(§1)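 SYBR Green fluorescence of parasite DNA, read after lysis and overnight dark incubation, measured growth over 72 h in erythrocyte culture at 0.3% parasitemia and 2.5% hematocrit. Data normalised to DMSO and 0.29 uM artemisinin, with plate-drift correction.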
For orientation: Quantitative high-throughput screening tests each substance at several concentrations.

The test system of assay [3] is AS120. Described as above. The note with it: P. falciparum in erythrocytes, SYBR Green DNA, 72 h; series mostly up to 12.8 µM. The gist of the method:
as §1

The test system of assay [4] is ATS189. The assay is described as above. The settings on record: P. falciparum in erythrocytes, SYBR Green DNA, 72 h; series mostly up to 12.8 µM. The gist of the method:
as §1

Assay [5] has as its system ATS95. The assay is described as above. The note with it: P. falciparum in erythrocytes, SYBR Green DNA, 72 h; series mostly up to 12.8 µM. The gist of the method:
as §1

Assay [6] has as its system CP191. The description is as above. The note with it: P. falciparum in erythrocytes, SYBR Green DNA, 72 h; series mostly up to 12.8 µM. The gist of the method: as §1
The subject of assay [7] is CP192. The description is as above. The settings on record: P. falciparum in erythrocytes, SYBR Green DNA, 72 h; series mostly up to 12.8 µM. The gist of the method:
as §1

Assay [8] relates to CP238. The description is as above. The note with it: P. falciparum in erythrocytes, SYBR Green DNA, 72 h; series mostly up to 12.8 µM. The gist of the method: as §1
For assay [9], the system named is CP247. Described as above. The settings on record: P. falciparum in erythrocytes, SYBR Green DNA, 72 h; series mostly up to 12.8 µM. The gist of the method: as §1
Assay [10] concerns CP256. The assay is described as above. The note with it: P. falciparum in erythrocytes, SYBR Green DNA, 72 h; series mostly up to 12.8 µM. The gist of the method:
as §1

Assay [11] deals with CP262. The description is as above. The settings on record: P. falciparum in erythrocytes, SYBR Green DNA, 72 h; series mostly up to 12.8 µM. The gist of the method: as §1
Assay [12] deals with CP265. Described as above. The settings on record: P. falciparum in erythrocytes, SYBR Green DNA, 72 h; series mostly up to 12.8 µM. The gist of the method:
as §1

The subject of assay [13] is Dd2. The description is as above. The settings on record: P. falciparum in erythrocytes, SYBR Green DNA, 72 h; series mostly up to 12.8 µM. The gist of the method:
as §1

Assay [14] has as its system N140. The assay is described as above. The note with it: P. falciparum in erythrocytes, SYBR Green DNA, 72 h; series mostly up to 12.8 µM. The gist of the method: as §1
Assay [15] relates to P93_24. Described as above. The note with it: P. falciparum in erythrocytes, SYBR Green DNA, 72 h; series mostly up to 12.8 µM. The gist of the method: as §1
For assay [16], the system named is PAD. The description is as above. The note with it: P. falciparum in erythrocytes, SYBR Green DNA, 72 h; series mostly up to 12.8 µM. The gist of the method: as §1
For assay [17], the system named is PC15. Described as above. The settings on record: P. falciparum in erythrocytes, SYBR Green DNA, 72 h; series mostly up to 12.8 µM. The gist of the method: as §1
For assay [18], the system named is SC27B. Described as above. The settings on record: P. falciparum in erythrocytes, SYBR Green DNA, 72 h; series mostly up to 12.8 µM. The gist of the method: as §1
Assay [19] has as its system TAB109. Described as above. The settings on record: P. falciparum in erythrocytes, SYBR Green DNA, 72 h; series mostly up to 12.8 µM. The gist of the method: as §1
In assay [20] the test system is TAB165. Described as above. The note with it: P. falciparum in erythrocytes, SYBR Green DNA, 72 h; series mostly up to 12.8 µM. The gist of the method:
as §1

Results filed as inconclusive are left out. Active and inactive are the calls of the source. Calls follow the shape of the dose curve; as a rule, active = well fitted curve in the direction sought with a large enough effect; inconclusive = small, poorly fitted or top-dose-only effect, or another doubt; inactive = no such curve, though single readings can be large; an effect the other way counts as inactive or inconclusive.

For `CC(C)(C)NC[C@H](O)COc1cccc2c1CCC(=O)N2`, the result in assay [1] was inactive. Also, the Potency entry in [2], in assay [3], in assay [4], in assay [5], in [6] and in assay [7] was “inactive” in each case. In addition, the Potency result in [8], in [9], in assay [10], in assay [11], in [12] and in assay [13] was “inactive” throughout. Besides, the Potency result in assay [14], in assay [15], in [16], in [17], in assay [18] and in assay [19] was “inactive” in each case. Also, the Potency result in assay [20] is “inactive”.
Regarding `C=CCOc1ccccc1OC[C@H](O)CNC(C)C`, the outcome in assay [1] was inactive. Besides, the Potency result in assay [2], in [3], in [4], in assay [5], in assay [6] and in assay [7] was “inactive” in each case. Besides, the Potency entry in assay [8], in assay [9], in assay [11], in assay [12], in assay [14] and in [15] was “inactive” in each case. The Potency result in assay [16], in [17], in [18] and in assay [19] was “inactive” in each case.
With `CS(=O)(=O)c1ccc([C@H](O)[C@H](CO)NC(=O)C(Cl)Cl)cc1`, in assay [1], the call was inactive. Further, the Potency entry in assay [3], in assay [4], in assay [5], in [6], in assay [7] and in [8] was “inactive” throughout. Further, the Potency entry in assay [9], in assay [12], in [14], in assay [16], in assay [17] and in [18] was “inactive” throughout.
As for `CO[C@H]1[C@H](O[C@H]2O[C@@H](C)[C@@H](O[C@@H]3C[C@](C)(O)[C@H](OC(=O)CC(C)C)[C@H](C)O3)[C@@H](N(C)C)[C@@H]2O)[C@@H](CC=O)C[C@@H](C)[C@@H](O)/C=C\C=C/C[C@@H](C)OC(=O)C[C@H]1OC(C)=O`, the compound was classed as inactive in assay [1]. In addition, the Potency in assay [10] is 2 µM (active); in [11], 2.28 µM (active); in [13], 1.41 µM (active); in [19], 1 µM (active). For the same compound, the Potency entry in assay [18] is “inactive”.
As for `C[C@H](Oc1ccccc1)C(=O)N[C@@H]1C(=O)N2[C@@H]1SC(C)(C)[C@@H]2C(=O)O`, in [1], the compound was called inactive. The Potency result in assay [2], in [3], in [4], in assay [5], in [6] and in assay [7] was “inactive” in each case. Moreover, the Potency result in assay [8], in [9], in [10], in [11], in assay [12] and in assay [13] was “inactive” in each case. Further, the Potency entry in assay [14], in assay [15], in assay [16], in [17], in assay [18] and in [19] was “inactive” throughout. Besides, the Potency result in assay [20] was “inactive”.
On to `NC(=O)N[C@H]1NC(=O)NC1=O`, for which the compound was classed as inactive in assay [1]. In addition, the Potency result in assay [2], in assay [3], in [4], in [5], in [6] and in assay [7] was “inactive” in each case. In addition, the Potency entry in [8], in assay [9], in assay [10], in assay [11], in [12] and in assay [13] was “inactive” in each case. Moreover, the Potency entry in assay [14], in [15], in assay [16], in [17], in assay [18] and in assay [19] was “inactive” in each case. Further, in [20], the Potency result was “inactive”.
As for `C=CCN1C(=CCO)[C@H]2C[C@H]3[C@@H]1CC[C@@]31c3ccccc3N3C=C4[C@@H]5N(/C=C/2[C@H]31)c1ccccc1[C@]51CC[C@H]2[C@H]1C[C@@H]4/C(=C/CO)N2CC=C`, in [1], the outcome was inactive. The Potency result in [2], in assay [3], in [4], in assay [5], in assay [6] and in assay [7] was “inactive” each time. In addition, the Potency result in [8], in assay [9], in assay [10], in assay [11], in assay [12] and in [13] was “inactive” throughout. Further, the Potency entry in assay [14], in assay [15], in [16], in assay [17], in assay [18] and in assay [19] was “inactive” each time. In addition, the Potency entry in assay [20] was “inactive”.
